# Compound activity deposited in PubChem BioAssay by several laboratories.
# BaF3 tox – parental Ba/F3 cell viability inhibition, counter-screen for JAK2V617F inhibitor project, murine pro-B, CellTiter-Glo luminescence; CellTiter-Glo ATP luminescence; inhibition, % at 5.6 µM; actives 1.1% (n = 220,000); AID 1486, 2009;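 active = inhibition above a per-campaign cutoff, the mean inhibition of all tested compounds plus 3 SD, cut at about 27% in these data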;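 also: 0% = DMSO wells and 100% = JAK Inhibitor I control wells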
# APP 5UTR inh – inhibitors of APP translation via 5'UTR reporter, primary screen, APP 5'UTR luciferase, SH-SY5Y cells; SH-SY5Y APP 5'UTR-luciferase reporter, luminescence; inhibition, % at 2 µM; actives 0.82% (n = 190,000);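 active = inhibition above a set limit, derived from the sample mean plus 3 SD, cut at about 45% in these data; inconclusive = one replicate passes the limit while the other fails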
# KLF5 inhibitor – KLF5 expression inhibitors, primary screen, DLD-1 cells, luminescence | inhibition, % at 5 µM | AID 1700, 2009 | actives 0.23% (n = 290,000) | DLD-1 KLF5 promoter-luciferase reporter;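 active = inhibition above a per-plate limit of that plate's mean compound inhibition plus 3 SD, cut at about 60% in these data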;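 also: 0% = DMSO wells and 100% = LY294002 at 200 µM; higher means less KLF5 promoter-driven luciferase light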
# aSyn 5UTR inh – MLPCN primary screen, SNCA 5' untranslated region. alpha-synuclein 5'UTR reporter, inhibitor activity. inhibition, % (tested at 7.5 µM). actives 0.82% (n = 300,000). AID 1813, 2009; in the data active = inhibition above about 60%; inconclusive = no clear call, values can overlap the other calls;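 also: H4 neuroglioblastoma cells stably carrying SNCA 5'UTR luciferase fusion; 0% = DMSO wells and 100% = positive control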
# IEC-6 cytotox – cytotoxicity in IEC-6 intestinal epithelial cells, primary screen, cytotoxicity control for KLF5 inhibitor project, cell-based, luminescence; inhibition, % at 5 µM; actives 0.78% (n = 290,000); AID 1825, 2009; IEC-6 cytotoxicity, luminescence viability; in the data active = inhibition above about 22%;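 also: 0% = plate median of test compound wells and 100% = cytotoxic reference compound wells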
# Ba/F3 V617F tox – reduced viability of JAK2V617F-dependent Ba/F3 cells, primary screen, JAK2V617F inhibitor project, cell-based, Ba/F3 EpoR-JAK2V617F, luminescence. ATP luminescence. inhibition, % at 5.6 µM. actives 1.1% (n = 220,000). AID 1446, 2008;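 active = inhibition above the campaign mean plus 3 SD over all tested compounds, cut at about 24% in these data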;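 also: cytokine-independent growth of Ba/F3 cells driven by EpoR plus mutant JAK2; 0% = DMSO-treated cells and 100% = JAK inhibitor I control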
# * = called active by the depositor; u = inconclusive; x = no result shown. In the library only some 2.2% were active in any assay of this set; here they are far more common.
SMILES,BaF3 tox,APP 5UTR inh,KLF5 inhibitor,aSyn 5UTR inh,IEC-6 cytotox,Ba/F3 V617F tox
CC(=O)Nc1cc(OC(C)=O)c2nonc2c1OC(C)=O,103*,17,115*,x,100*,101*
COc1ccc(Nc2oc(COc3ccccc3OC)nc2C#N)cc1,1,0,-1,98*,2,1
Cc1cc(C(=O)OCC(=O)NCCC(C)C)c2ccccc2n1,4,-8,7,14,0,-2
COc1ccc(/C=N/NC(=O)c2nc(-c3ccccc3)n(-c3ccccc3)n2)c(O)c1,2,49*,-15,87*,3,-4
Cc1ccc2c(c1)c(C)cc[n+]2Cc1ccccc1,70*,-5,27,-11,5,94*
C/C(N)=C(/C#N)C(=O)COC(=O)CCSc1ccccc1Cl,2,81*,-13,-6,1,-3
Cn1ncc(Br)c1NC(=O)Nc1ccc(OC(F)(F)F)cc1,32*,x,15,8,11,4
CC1CN(S(=O)(=O)c2ccc(C(=O)Nc3nnc(-c4ccccn4)o3)cc2)CC(C)O1 (stereo unspecified),-3,-17,-11,-11,-8,0
COc1ccc(NC(=O)CN(C)C(=O)CSc2nc3ccccc3s2)cc1,x,x,x,21,x,x
CC(=O)n1c(Cl)c(NC(=O)CCl)c2ccccc21,4,75*,-23,-80,0,3
O=C(N/N=C/c1ccc2c(c1)OCO2)c1cc(-c2ccncc2)nc2ccccc12,5,67*,-4,-5,-4,1
COc1ccc(CN2CCC(Oc3ccc(C(=O)N4CCCC4)cc3)CC2)c(F)c1,x,x,-2,10,-6,x
c1ccc(-n2nnc3c(N4CCOCC4)ncnc32)cc1,3,-148,-29,75*,4,3
CCOc1ccc(NC2=C(OC)C(=O)c3ccccc3C2=O)cc1,11,7,-22,-94,-2,-1
Cc1ccc(C(=O)Nc2ncc(Cc3ccc(SC(F)F)cc3)s2)cc1,2,93*,33,-163,2,3
CCNC1=C(Cl)C(=O)c2ccccc2C1=O,2,-4,-74,-23,19,-1
CCCCC(=O)N/N=C/c1ccc(Sc2cccc3cccnc23)o1,2,-1,-22,38,7,0
O=C(NCCc1cccc(Cl)c1)c1cccs1,4,-96,-89,-115,-1,-2
CCCCCCCCCCn1c2c(c(=N)c3c1CCC3)CCC2,96*,23,61,71*,56*,99*
COc1ccc(/C(C)=N/NC(=O)CNC(=O)c2cccnc2)c(OC)c1,x,x,-15,10,-1,x
CN(C)c1ccc(/C=C/c2ccc3ccccc3n2)cc1,22,x,105*,89*,21,15
CCc1nc2c(c(=O)c3ccccc3n2C)c(=O)n1CCc1ccc(OC)cc1,1,12,-1,74*,26*,0
Cc1ccc(S(=O)(=O)c2nnn3c2nc(N2CCOCC2)c2ccccc23)c(C)c1,x,x,-9,20,7,x
CCCCn1c(N)c(N(CCOC)C(=O)c2cnc(C)cn2)c(=O)[nH]c1=O,x,x,x,6,x,x
Oc1c(CN2CCN(c3ccccn3)CC2)cc(Cl)c2cccnc12,4,78*,2,92*,-5,-2
SMILES,BaF3 tox,APP 5UTR inh,KLF5 inhibitor,aSyn 5UTR inh,IEC-6 cytotox,Ba/F3 V617F tox
CCCCOC(=O)Cn1c(=O)c2c(nc(Br)n2Cc2ccccc2)n(C)c1=O,66*,-3,-20,-5,3,2
CC(C)C(=O)Nc1c2c(nc3c1CCC3)CCCC2,10,12,-28,1,0,1
CC(C)Cn1c(/C=C/c2ccco2)nc2ccccc21,7,-4,4,-24,-3,2
CCC(C)NC(=O)CN(C1CCCCC1)S(=O)(=O)c1ccc(F)cc1 (stereo unspecified),x,x,5,8,-7,x
Clc1ccc(-n2ncc3c(N4CCCCCC4)ncnc32)cc1,0,-27,3,78*,3,-4
CCOC(=O)CS(=O)(=O)c1nc(-c2ccc(F)cc2)cc(C(F)(F)F)n1,4,61*,-2,-33,1,-3
COc1ccc(N2CCN(c3ccc(S(=O)(=O)N(C(C)C)C(C)C)cn3)CC2)cc1,x,x,-10,-5,-2,x
CCOC(=O)C1=C(c2ccccc2)NC(=O)NC1c1ccc(OC)cc1 (stereo unspecified),7,16,0,16,3,3
O=[N+]([O-])c1ccc(CN2CCOCCOCCN(Cc3ccc([N+](=O)[O-])cc3)CCOCC2)cc1,2,8,-20,-15,-3,-1
N/C(=N\OC(=O)c1ccccc1[N+](=O)[O-])c1ccccn1,37*,-104,-133,-104,5,0
CCc1ccc(-c2nc(C(N)=O)c3[nH]c(=O)n(-c4ccccc4OC)c3n2)cc1,10,95*,-26,82*,-1,2
Cc1ccc(CSc2nnc(SCC(=O)N/N=C/C=C/c3ccccc3[N+](=O)[O-])s2)cc1,10,36,-6,89*,2,1
Cc1ccc(-n2[nH]c(C)c(/C=N/c3ccccn3)c2=O)cc1,16,-12,-30,-12,14,11
Cc1cc(NC(=O)Cc2ccccc2)c2ccccc2n1,73*,-6,-13,5,11,39*
O=C1[C@H]2CCCC[C@H]2C(=O)N1CCCCN1CCN(c2nsc3ccccc23)CC1,x,x,x,-26,x,x
CCCCCCCCCCOC(=O)Cn1c(COc2cccc(C)c2)[n+](C)c2ccccc21,x,x,-17,65*,8,x
Cc1cc2occ(CC(=O)N(C)CC(=O)Nc3ccc(F)cc3)c2cc1C,x,x,x,20,x,x
Cc1ccc(-n2nc(-c3ccc(OC(F)(F)F)cc3)cc2N)cc1C,3,x,4,-25,-2,-2
CC(=O)Nc1nc2ccccc2n1Cc1ccccc1Cl,-7,x,-42,87*,17,0
O=C(NNc1nc(-c2ccc(F)cc2)cs1)c1ccccc1,10,6,2,90*,-1,4
COc1ccc(NC(=O)Cn2nnc(-c3ccccc3NS(=O)(=O)c3ccc(OC)cc3)n2)cc1,66*,89*,75*,107*,46*,78*
Cc1ccc(S(=O)(=O)N2C(=O)CCC2C(N)=O)cc1 (stereo unspecified),x,x,-28,-1,-3,x
